Only a selection was taken, and hits are over-represented in it overall.
Pf Dd2 growth: qHTS Primary assay for Inhibitors of Plasmodium falciparum Dd2 growth in vitro | actives 4.3% (n = 120,000) | Potency, µM (series often up to 28.9 µM), without a hit: at the highest dose activity, negative = inhibition, usual class: inhibitors | P. falciparum Dd2 growth, SYBR Green, 72 h | AID 1347417, 2020; active = well fitted inhibition curve with a large enough effect;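 note: plate controls were DMSO vehicle for no effect and reference drug for full effect; nearly all actives have a fitted effect of over 65% in size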
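Readout: SYBR Green fluorescence, 485 nm excitation, 535 nm emission, after ~16 h lysis at 37C. Before that, Dd2-infected red cells (2.5% hematocrit) grew 72 h with compound, 29 uM top final concentration.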
* = called active by the depositor; [ ] = dose if it differs, or a comment. Potency is the fitted concentration of half-maximal effect.

O=C(Cc1ccc(Cl)cc1)N1CCN(c2cc(-c3cccs3)[nH]n2)CC1 was read as Pf Dd2 growth -8%.
`Cc1ccc(CNC(=O)Cn2c(-c3cccs3)cc3cc(Cl)ccc32)cc1` gave Pf Dd2 growth -10%.
Screening COc1ccc(S(=O)(=O)Nc2ccc(C)n(CC(=O)NCc3ccccc3)c2=O)cc1 returned Pf Dd2 growth -13%.
For CC1=C[C@@H](CNC(=O)c2ccccn2)[C@H](C(C)C)C[C@H]1CC(=O)N1CCN(C)CC1 the results were Pf Dd2 growth 11µM*.
Screening CNC(=O)[C@@H](Cc1ccccc1)N1CCC[C@H]1C(=O)NC(C)(C)C returned Pf Dd2 growth -15%[44.1 µM].
`O=C(Cc1ccccc1)N1CCC(c2noc(-c3cnccn3)n2)C1` (configuration not stated) gave Pf Dd2 growth inactive[5.79 µM].
Screening C=CCN1CCN(C(=O)CCC[C@@H]2[C@H]3CCCN4CCC[C@@H](CN2C(=O)c2ccccc2)[C@@H]34)CC1 returned Pf Dd2 growth 10µM*.
Screening O=C(c1ccco1)N1CC2CC(C1)[C@H]1CCCC(=O)N1C2 (some centres not stated) returned Pf Dd2 growth -5%.
`CN(CC1CCOCC1)C(=O)Nc1ccccc1Cl` gave Pf Dd2 growth -1%.
For COc1cccc(CCC(=O)N2CCc3nn(CC4CC4)c(=O)n3CC2)c1 the results were Pf Dd2 growth inactive.
`Cc1ccc(-c2nc(C(=O)NCc3cccc(C)c3)no2)cc1` gave Pf Dd2 growth 54%.
`COCc1cc(C[C@@H]2CC[C@H](O)[C@@H](CNC(=O)c3ccccc3)O2)no1` gave Pf Dd2 growth -21%[44.1 µM].
CCCC(=O)Nc1ccc2nc(SCc3ccc(C)cc3)sc2c1 was read as Pf Dd2 growth 8.9µM*.
Screening CN1C[C@@H]2CCCN3CCC[C@@H]([C@H]23)[C@H]1CCCC(=O)NCC1CC1 returned Pf Dd2 growth -5%.
`COCCCNc1ncnc2sc3c(c12)CCN(Cc1cccnc1)C3` gave Pf Dd2 growth 5µM*.
`O=c1c2nc(-c3ccc(O)c(F)c3)ccc2ncn1-c1ccccc1` gave Pf Dd2 growth 13µM*.
O=C(CC1CCOC2(CCN(C(=O)c3ccccc3)CC2)C1)NC1CC1 (configuration not stated) was read as Pf Dd2 growth 42%.
`N#Cc1ccccc1N1CCN(C(=O)CCc2ccc(F)c(F)c2)CC1=O` gave Pf Dd2 growth 1%.
`CCc1ccccc1Nc1nn2c(=O)c3ccc(C(=O)Nc4cc(C)cc(C)c4)cc3nc2s1` gave Pf Dd2 growth -2%.
For O=C(Cc1c[nH]c2ncc(-c3cccc(Cl)c3)cc12)NCc1cccnc1 the results were Pf Dd2 growth 4.5µM*.
COc1ccc2c(CNCCc3cccs3)c(C(=O)O)n(Cc3ccccc3)c2c1 was read as Pf Dd2 growth -4%.
`O=C(COc1ccccc1)N1CCC(O)(c2csc(CN3CCOCC3)n2)CC1` gave Pf Dd2 growth 16%[44.1 µM].
`Cc1noc(-c2cn(C3CCN(C(=O)c4ccc(OC(F)(F)F)cc4)CC3)nn2)n1` gave Pf Dd2 growth -11%.
`CCN(Cc1ccccc1)C(=O)c1sc2nc3n(c(=O)c2c1C)CCCC3` gave Pf Dd2 growth 235%[5.79 µM].
For Cc1cc(=O)n(CC(=O)Nc2ccc(Br)cc2)c(N2CCN(c3ccccc3)CC2)n1 the results were Pf Dd2 growth -11%.
For O=C(Nc1nnc(C2CC2)s1)C1CC(=O)N(c2n[nH]c3cc(Br)ccc23)C1 (configuration not stated) the results were Pf Dd2 growth 8%.
Cc1cc(N)n(CC(=O)N2CC[C@@]3(O)CCN(S(C)(=O)=O)C[C@H]3C2)n1 was read as Pf Dd2 growth -6%.
Screening COc1ccc(OC)c(S(=O)(=O)NC[C@H]2C[C@@H]3CCN2C[C@@H]3c2cc(-c3ccc4ccccc4c3)nn2C)c1 returned Pf Dd2 growth inactive.
Screening O=C(O)COc1ccc(-c2nccc3c2C(=O)N(Cc2cccc(C(F)(F)F)c2)CC(COc2ccc(OC(F)(F)F)cc2)O3)cc1 (configuration not stated) returned Pf Dd2 growth inactive.
Screening COCCN1CC(CO)C2(CCN(Cc3ccc(F)c(F)c3)CC2)C1 (configuration not stated) returned Pf Dd2 growth -20%.
For CCOc1ccccc1CN1CCc2nc(N(C)C)[nH]c(=O)c2CC1 the results were Pf Dd2 growth inactive[5.79 µM].
For COc1ccc(Cn2c(C(=O)O)c(CNCCc3cc(OC)ccc3OC)c3ccc(C)cc32)cc1 the results were Pf Dd2 growth 8.9µM*.
CC(=O)N1CCC(N2CC[C@@H](CO)N(C)c3ncccc3C2)CC1 was read as Pf Dd2 growth 0%[44.1 µM].
Cn1nccc1C(=O)N1CCOc2ccc(CN3CCc4ccccc4C3)cc2C1 was read as Pf Dd2 growth -7%.
O=C(Cc1cccnc1)N1[C@H]2CC[C@@H]1c1cnc(-c3ccc(F)cc3)nc1C2 was read as Pf Dd2 growth -15%.
For Cc1ccc(C(=O)NC[C@H]2C[C@@H]3CCN2C[C@@H]3c2cc(-c3cccs3)nc(C)n2)cc1 the results were Pf Dd2 growth 7.1µM*.
COc1ccc(OC)c(CN2CCNc3cc(Nc4ccccc4)ncc3C2)c1 was read as Pf Dd2 growth 3.5µM*.
For O=C(Cc1ccc(Cl)cc1)Nc1cccc(-c2nnc3n2CCCC3)c1 the results were Pf Dd2 growth inactive.
For Cc1cc(=O)n(CC(=O)Nc2cccc(Br)c2)c(N2CCOCC2)n1 the results were Pf Dd2 growth inactive.
Screening CCOc1ccccc1NC(=O)N1CCC(N2CCN(Cc3ccccc3)C(=O)C2=O)CC1 returned Pf Dd2 growth 10%[5.79 µM].
Screening CCNC(=O)N1C[C@@H](Oc2ccccc2)C[C@H]1C(=O)N1CCOCC1 returned Pf Dd2 growth 2%.
COCCNC(=O)N1CCC2(C1)C(=O)N(C)c1ccc(OC)cc12 (configuration not stated) was read as Pf Dd2 growth 13%.
COc1ccc(F)c(CN2CCCC(O)(CN3CCC(C)CC3)C2=O)c1 (configuration not stated) was read as Pf Dd2 growth 4µM*.
For Fc1ccc(-c2noc([C@@H]3Cc4nc[nH]c4CN3Cc3ccccc3)n2)cc1Cl the results were Pf Dd2 growth inactive.
For CN1CCCCCCN(C(=O)c2ccc3ccccc3n2)[C@H]2CCC[C@H]2C1=O the results were Pf Dd2 growth 6.3µM*.
Screening CCOc1ccc(C(=O)NC2CCCN(c3cc(-c4ccc(OC)cc4)[nH]n3)C2)cc1 (configuration not stated) returned Pf Dd2 growth inactive.
For CN1CCN(C(=O)Cc2c[nH]c3ncc(-c4cccc(Cl)c4)cc23)CC1 the results were Pf Dd2 growth inactive.
Screening COC(=O)c1ccc(Cl)cc1NC(=O)N1CC(C)Oc2ccccc21 (configuration not stated) returned Pf Dd2 growth -25%.
For COc1ccc(CNC(=O)C(=O)Nc2cccc(C)c2C)cc1 the results were Pf Dd2 growth 29%.
Cc1cccc(NC(=O)c2c(C)oc3ncnc(N4CCCCC4)c23)c1C was read as Pf Dd2 growth -7%.
For Cc1cccc(CN2CCc3c(cc(C(=O)O)n3C)C2)c1 the results were Pf Dd2 growth inactive.
Screening COc1cccc(CCC2CCCN(C(=O)C3CCCC3)C2)c1 (configuration not stated) returned Pf Dd2 growth inactive.
CCc1c(CN2CCN(c3ccccc3F)CC2)csc1C was read as Pf Dd2 growth -1%.
COCCN1C(=O)CS(=O)(=O)C12CCN(C(=O)COc1ccc(Cl)cc1)CC2 was read as Pf Dd2 growth -8%.
COc1ccc(CC(=O)N2CCN(c3cc(-c4ccccc4)[nH]n3)CC2)cc1OC was read as Pf Dd2 growth 4%.
